# Results published in PubChem BioAssay (Tox21).
# Records with an inconclusive call do not appear. Where a call stands in place of a potency, no number is given. The source made the active and inactive calls. Calls follow the shape of the dose curve; as a rule, active = well fitted inhibition curve with a large enough effect in the signal ratio in the repeat runs (not every such curve was filed as active); inconclusive = weak or mixed curves; inactive = flat fitted curve, though single readings scatter; the % refers to the signal ratio.
# Target: Progesterone receptor (Homo sapiens) (UniProt P06401)
# Experiment: qHTS assay to identify small molecule antagonists of the progesterone receptor (PR) signaling pathway (AID 1346795)
# Conditions: PR-UAS-bla HEK293T, beta-lactamase FRET ratio, 16 h; series mostly up to 92.4 µM
# From the text: National Center for Advancing Translational Sciences [NCATS]
# NIH Chemical Genomics Center [NCGC]
# U.S. Environmental Protection Agency [EPA]
# National Institutes of Environmental Health Sciences [NIEHS]
# National Toxicology Program [NTP]
# U.S. Food and Drug Administration [FDA]
# Progesterone receptor (PR), a nuclear hormone receptor, plays an important role in development, metabolic homeostasis and reproduction. […] Endocrine disrupting chemicals (EDCs) and their interactions with steroid hormone receptors like PR causes disruption of normal endocrine function. To identify the compounds that inhibit PR signaling, a PR-UAS-bla GripTite cell line i.e. PR-UAS-bla HEK293T (Invitrogen, Carlsbad, CA, USA) containing a beta-lactamase reporter gene under the control of an Upstream Activator Sequence (UAS) was used to screen Tox21 10K compound library.
# Tox21 Assay Protocol Summary:
# PR-UAS-bla HEK293T cells were dispensed at 3,000 cells/4 uL of assay medium containing 2% charcoal stripped FBS per well into black wall/clear-bottom 1536-well plates using a Multidrop Combi (ThermoFisher Scientific, Waltham, MA) dispenser. After the assay plates were incubated at a 37C and 5% CO2 for 6 hr, 23 nL of compounds dissolved in DMSO, positive controls or DMSO only was transferred to the assay plate by a Pintool station (Kalypsys, San Diego, CA), followed by addition of 1 uL (1nM as final concentration) of Promegestone (R5020) in assay medium using a BioRAPTR FRD (Flying Reagent Dispenser, Aurora Discovery, San Diego, CA). The plates were incubated at 37C and 5% CO2 for 16 hr. Then 1 uL of LiveBLAzer B/G FRET substrate was added using a FRD. After the plates were incubated at room temperature for 2 hours, fluorescence intensity was measured by an Envision plate reader (PerkinElmer, Shelton, CT).
# Progesterone receptor (Homo sapiens), sequence (P06401 whole entry, looked up): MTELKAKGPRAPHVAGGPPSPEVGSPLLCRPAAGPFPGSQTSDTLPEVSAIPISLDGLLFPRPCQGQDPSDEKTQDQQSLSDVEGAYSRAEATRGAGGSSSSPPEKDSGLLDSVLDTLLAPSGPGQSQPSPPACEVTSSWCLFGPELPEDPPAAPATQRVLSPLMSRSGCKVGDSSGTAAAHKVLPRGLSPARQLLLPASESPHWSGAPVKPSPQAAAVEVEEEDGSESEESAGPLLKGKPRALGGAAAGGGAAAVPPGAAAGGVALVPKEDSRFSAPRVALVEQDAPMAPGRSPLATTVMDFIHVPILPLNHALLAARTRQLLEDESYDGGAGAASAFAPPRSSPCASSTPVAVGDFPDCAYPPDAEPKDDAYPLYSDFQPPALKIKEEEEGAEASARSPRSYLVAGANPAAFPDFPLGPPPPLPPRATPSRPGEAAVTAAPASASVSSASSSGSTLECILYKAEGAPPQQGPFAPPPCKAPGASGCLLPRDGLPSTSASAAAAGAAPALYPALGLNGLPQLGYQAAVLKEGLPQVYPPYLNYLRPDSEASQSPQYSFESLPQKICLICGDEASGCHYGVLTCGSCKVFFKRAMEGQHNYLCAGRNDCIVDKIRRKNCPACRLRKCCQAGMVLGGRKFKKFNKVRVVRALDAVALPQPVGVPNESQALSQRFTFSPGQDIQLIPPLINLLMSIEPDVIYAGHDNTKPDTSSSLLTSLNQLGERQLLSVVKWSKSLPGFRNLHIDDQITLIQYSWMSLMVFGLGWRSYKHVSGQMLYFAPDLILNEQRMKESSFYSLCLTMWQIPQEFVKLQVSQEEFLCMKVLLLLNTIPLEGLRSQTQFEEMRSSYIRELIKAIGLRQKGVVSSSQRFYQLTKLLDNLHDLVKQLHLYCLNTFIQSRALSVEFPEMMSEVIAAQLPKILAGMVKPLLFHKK
row,Structure (SMILES),Potency
1,COC(=O)CCCC(=O)OC,inactive
2,OCc1ccccc1,inactive
3,O=S(=O)(O)c1ccccc1,inactive
4,Brc1ccc(Br)c(Br)c1,inactive
5,C=CC(=O)OCCC(=O)O,inactive
6,CC(=O)CC(C)(C)O,inactive
7,COc1ccc(CCC(C)=O)cc1,inactive
8,OC1C(O)C(O)C(O)C(O)C1O (stereo not given),inactive
9,CC(O)CC(C)(C)O (stereo not given),inactive
10,CC1(C)S[C@@H]2[C@H](NC(=O)COc3ccccc3)C(=O)N2[C@H]1C(=O)O,inactive
11,CCCCCCCC=O,inactive
12,CCCCCC(=O)O,inactive
13,O=C1C(c2[nH]c3ccccc3c2O)=Nc2ccccc21,inactive
14,C[Si]1(C)O[Si](C)(C)O[Si](C)(C)O[Si](C)(C)O1,inactive
15,CC(C)CC(=O)CC(C)CC(C)C (stereo not given),inactive
16,CC(=O)c1ccc(O)cc1,inactive
17,COc1ccc([N+](=O)[O-])cc1N,inactive
18,NCCCCCCN,inactive
19,CC1(C)OC[C@@H]2O[C@@]3(C(=O)O)OC(C)(C)O[C@H]3[C@@H]2O1,inactive
20,Cc1ccc(C(C)C)c(O)c1,inactive

row,Structure (SMILES),Potency
1,COCCCN,inactive
2,CN/C(=C\[N+](=O)[O-])NCCSCc1csc(CN(C)C)n1,inactive
3,CCCCCCCCCCCCCCCCO,inactive
4,CCOC(=O)n1ccn(C)c1=S,inactive
5,CC(C)(C)c1cc(Cc2cc(C(C)(C)C)c(O)c(C(C)(C)C)c2)cc(C(C)(C)C)c1O,inactive
6,O=[N+]([O-])c1ccc2nc[nH]c2c1,inactive
7,CCO[Si](CCC#N)(OCC)OCC,inactive
8,CCCCCCCCCCO,inactive
9,COc1cc(OC)c(C(=O)CCCN2CCCC2)c(OC)c1,inactive
10,CN1C(=O)CC[C@H]1c1cccnc1,inactive
11,O=C(O)CCCCCCCCC(=O)O,inactive
12,CC(C)CC(C)O (stereo not given),inactive
13,CCOCC(=O)O,inactive
14,NCCN1CCNCC1,inactive
15,c1ccc2c(c1)Cc1ccccc1-2,inactive
16,NCCNCCN,inactive
17,NC(=S)NNC(N)=S,inactive
18,N#Cc1ccccc1,inactive
19,CC(=O)Oc1ccc(C)cc1,inactive
20,CC(C)(C#N)c1cc(Cn2cncn2)cc(C(C)(C)C#N)c1,inactive
